CYP2C9 act = increases human cytochrome P450 2C9 activity | P11712 | recombinant CYP2C9, luciferin-H conversion, luminescence; active compounds read high; factor 1 = untreated enzyme, 0 = blocked | activation factor at 5 µM | hit rate 1.4% among 96,000;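 active = activation factor of 2 or more for CYP2C9 at a 5 µM dose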;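 note: 0 = sulfaphenazole-blocked wells and 1 = vehicle-only wells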
CYP2C19 inh = human CYP2C19 inhibition; P33261; CYP2C19 Supersomes, luciferin-H EGE luminescence, 30 min; inhibition, % at 5 µM; hit rate 21% among 96,000;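 active = CYP2C19 inhibition above a set limit at 5 µM in the primary screen, cut at about 50% in these data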;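 note: plate controls were negative control wells for no effect and 2.5 mM tranylcypromine positive control for full effect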
Target sequence (P33261 whole entry, looked up): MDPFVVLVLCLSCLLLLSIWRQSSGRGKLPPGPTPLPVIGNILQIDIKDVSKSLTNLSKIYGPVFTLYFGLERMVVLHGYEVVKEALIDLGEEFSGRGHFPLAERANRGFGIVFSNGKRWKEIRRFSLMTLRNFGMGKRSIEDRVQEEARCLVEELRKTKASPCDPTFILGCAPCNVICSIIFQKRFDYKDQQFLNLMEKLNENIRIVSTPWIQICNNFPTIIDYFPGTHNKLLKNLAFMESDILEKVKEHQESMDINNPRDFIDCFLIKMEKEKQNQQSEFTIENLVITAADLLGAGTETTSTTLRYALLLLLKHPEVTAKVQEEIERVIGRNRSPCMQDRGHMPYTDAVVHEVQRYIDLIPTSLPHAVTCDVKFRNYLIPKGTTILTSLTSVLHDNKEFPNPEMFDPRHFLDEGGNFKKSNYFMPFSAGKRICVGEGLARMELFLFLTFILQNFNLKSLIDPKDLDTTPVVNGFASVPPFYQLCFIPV
sEH inhibitor = inhibitors of human soluble epoxide hydrolase | AID 707 | P34913 | hit rate 0.34% among 91,000 | inhibition, % at 2 µM | recombinant human sEH enzymatic activity assay; in the data active = inhibition above about 80%
sEH act = increases human soluble epoxide hydrolase activity; hit rate 0.04% among 91,000; purified human sEH enzymatic activity, activator screen; activation, % at 2 µM; P34913; in the data active = activation above about 37%
CYP2C9 inh = blocks human cytochrome P450 2C9 | hit rate 20% among 96,000 | CYP2C9 Supersomes, luciferin-H conversion, luminescence | AID 777 | P11712 | inhibition, % at 5 µM;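 active = blocking of liver enzyme CYP2C9 beyond about 50% at 5 µM, limit read from the data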
CYP2C19 activ = cytochrome P450 2C19 (human) activation; P33261; recombinant CYP2C19, luciferin-H EGE luminescence; active compounds read high; 0 = fully inhibited enzyme, 1 = untreated enzyme; activation factor at 5 µM; 96,000 tested, under 10 active; AID 1025;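 active = activation factor of at least 2 at 5 µM in the primary screen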;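 note: 0 = wells with 2.5 mM tranylcypromine and 1 = vehicle-only wells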
Active calls of the source: *; / = no result shown. Most compounds without a hit are left out; they make up all but 27% or so of the library.

SMILES	CYP2C9 act	CYP2C19 inh	sEH inhibitor	sEH act	CYP2C9 inh	CYP2C19 activ
CCOC(=O)c1nnn(CC(=O)N2N=C(c3cccc4ccccc34)CC2c2ccccc2)c1C(=O)OCC (stereo not drawn)	/	/	-2	4	/	/
O=C(CCN1CCc2ccccc2C1)Nc1ccc(F)cc1	0.8	61*	-2	1	20	0.4
COc1ccc2c(C)cc(N3CCOCC3)nc2c1	0.8	7	-4	3	21	0.9
Cc1cccc(NC(=O)CS(=O)(=O)Cc2ccccc2)n1	1.1	18	-1	4	-9	0.8
CCOC(=O)N1CCN(C(=O)Nc2ccc(Cl)cc2Cl)CC1	1	44	9	-10	2	0.6
O=C(NCCCN1CCCC1=O)c1ccccc1NS(=O)(=O)c1ccc(Br)cc1	0.2	35	63	-64	80*	0.7
CC1CCCC(NC(=S)Nc2ccc(SC(F)F)cc2)C1C (stereo not drawn)	1.1	68*	60	-60	-6	0.3
O=C(O)c1cnn2c1NC(c1ccc(F)cc1)CC2C(F)(F)F (stereo not drawn)	1.1	7	7	-4	-6	0.9
N#Cc1ccc(C(c2nnnn2C2CCCC2)N2CCC(Cc3ccccc3)CC2)cc1 (stereo not drawn)	0.7	56*	0	3	26	0.4
Cc1snc(S(=O)(=O)Cc2c(Cl)cccc2Cl)c1C#N	0.7	67*	-15	16	29	0.3
COc1ccc(OC)c(N(CC(=O)N2CCC(C)CC2)S(=O)(=O)c2ccc(OC)c(OC)c2)c1	0.6	16	-10	11	39	0.8
Clc1ccccc1OCc1nc(-c2ccncc2)no1	0	98*	4	1	98*	0
Cc1cc(C(=O)CSc2nnnn2C)c(C)n1-c1cccc(F)c1	0.6	95*	/	/	45	0.1
FC(F)C(F)(F)C(F)(F)C(F)(F)c1cc(-c2ccccc2)n[nH]1	0.2	85*	/	/	76*	0.1
CCC(=O)n1nc(NCc2ccccc2OC)nc1NCc1ccccc1OC	0.5	36	-2	5	52*	0.6
CN(C)CCN(Cc1ccccc1)c1nccc(N(C)C)c1C#N	0.8	12	-8	2	23	0.9
COC(=O)c1ccccc1N(Cc1ccccc1)S(C)(=O)=O	0.7	78*	-14	15	29	0.2
CCCC(=O)c1c[nH]c(C(=O)NCCCN2CCOCC2)c1	1.2	-13	0	0	-16	1.1
Cc1cccc(NC(=O)CCN2CC(C)OC(C)C2)c1 (stereo not drawn)	1	73*	15	-14	2	0.3
Cc1ccc(S(=O)(=O)NCCc2ccc(S(N)(=O)=O)cc2)cc1	0.5	13	2	-1	48	0.9
Cc1cccnc1NC(=O)Nc1cccs1	0.7	50*	-1	0	27	0.5
O=C(CN1CCN(S(=O)(=O)c2ccc(Br)cc2)CC1)Nc1ccccc1F	0.6	84*	/	/	37	0.2
Cc1ccc(Cl)cc1N(CC(=O)N1CCCCCC1)S(C)(=O)=O	1	27	/	/	-2	0.7
O=C(NC1CCCCC1)C1CCCN(c2nnnn2-c2ccccc2)C1 (stereo not drawn)	0.6	55*	2	-3	38	0.5
O=C(COc1ccc(F)cc1Br)NCc1ccccn1	1	59*	-3	5	2	0.4
SMILES	CYP2C9 act	CYP2C19 inh	sEH inhibitor	sEH act	CYP2C9 inh	CYP2C19 activ
C=CCN(c1ccc(C(=O)N2CCN(c3ccc(F)cc3)CC2)cc1)S(C)(=O)=O	0.4	44	8	-7	55*	0.6
CCn1cc(C(=O)N2CCOCC2)c(=O)c2cc(S(=O)(=O)N(C)C3CCCCC3)ccc21	1.1	-23	/	/	-7	1.2
Cc1noc(C)c1COC(=O)CCC(=O)c1ccc(F)cc1	0.9	30	7	-4	11	0.7
CN(C)c1ccnc(NCc2ccccc2)c1C#N	0.6	67*	-4	2	39	0.3
c1ccc(OCc2nn3c(-c4ccco4)nnc3s2)cc1	0.5	67*	-2	1	49	0.3
COc1ccccc1N1CCN(C(=O)CSc2nc3ccccc3c(=O)n2CC2CCCO2)CC1 (stereo not drawn)	0.3	22	-5	6	66*	0.8
O=C(Nc1ccc(N2CCOCC2)cc1)c1cccc(S(=O)(=O)N2CCCCC2)c1	0.9	2	55	-54	10	1
